Laboratory results: PubChem BioAssay (NCATS)
Inconclusive results are not listed. The source made the active and inactive calls. Calls come from the whole dose curve; as a rule, active = well fitted activation curve with a large enough effect; inconclusive = small, poorly fitted or top-dose-only effect; inactive = flat fitted curve, though single readings scatter.

experiment: HEK293 18hr Apoptosis Induction qHTS against the NCATS CANVASS Library (AID 1347357); details: HEK293 caspase-3/7 Caspase-Glo luminescence; series mostly up to 46.1 µM; caspase activation: at the top concentration; for caspase activation: 0% is about no effect
Description: Natural products and their derivatives continue to be wellsprings of nascent therapeutic potential. However, many laboratories have limited resources for biological evaluation, leaving their previously isolated or synthesized compounds largely or completely untested. To address this issue, the Canvass library of natural products was assembled (https://tripod.nih.gov/canvass), in collaboration with academic and industry researchers, for quantitative high-throughput screening (qHTS) across a diverse set of cell-based and biochemical assays. The pure (>85% purity by liquid chromatography/mass spectrometry [LC/MS]) Canvass library of 346 natural products were submitted by 45 academic laboratories and companies around the world. We collected pure natural products to circumvent deconvolution and structure elucidation due to time and resource limitations. The library was formatted into 1536-well plates and evaluated in 50 qHTS (in an 11-pnt concentration series) bioassays with broad scope of disease-relevant mechanisms. The resulting data set from 50 different assays was then systematically analyzed to identify overall trends and specific natural products with interesting biological activities. Reported herein are the results of each individual qHTS and their corresponding assay protocol. The Caspase-Glo (R) (Promega) is a homogeneous, luminescent assay that measures caspase activity. The detection substrate contains tetrapeptide sequence DEVD in an "add-mix-measure" format. The reagent generates a luminescent signal produced by a thermostable luciferase. The luminescence is proportional to the amount of caspase activity in the assay reaction. National Center for Advancing Translational Sciences (NCATS), Rockville, MD National Institute of Health (NIH), Bethesda, Maryland
Cancer Cell Apoptosis Assay 1. In a 1536 well, white solid bottom tissue culture plates (Corning 7494), HEK293 cancer cells in DMEM + 10% FBS + 1% P/S media were dispensed in each well at a final concentration of 500 cells / well (5uL volume) using the Multidrop Combi (Thermo Fisher Scientific) dispenser. 2. Compounds were pin transferred (~23nL volume) via Wako Pin-tool (Wako Automation, Richmond VA) equipped with a 1536 pin head. The assay plates were treated with compounds in a concentration series with a final concentration range of 0.17nM to 103uM. 3. Doxorubicin was used as a control in a 16pnt titration (1mM; 1:2 dilution; 16-points; n = 2; column 3, rows 1 - 32) and was pin transferred via Wako Pin-tool equipped with a 1536 pin head. The final concentration range of doxorubicin is 0.1nM - 4uM. 4. The assay plates were incubated for 18 hours at 37 degrees C/5% CO2/95% Rh. 5. 3uL Caspase-Glo 3/7 (R) (Promega) detection reagent was then added to the assay plates (columns 2 - 48, rows 1 - 32) and incubated at room temperature, covered from light, for 15 min. 6. Luminescence signal was acquired via the ViewLux plate reader (PerkinElmer) using a clear filter, 20 second exposure and 2x binning settings.
Potency is the fitted concentration of half-maximal effect.

SMILES	caspase activation	Potency
CC[C@@H]1CN2CC[C@@]3(O)C(=Nc4cccc(OC)c43)[C@@H]2C[C@@H]1/C(=C\OC)C(=O)OC	1.28% (inactive)	–
C[C@]12CC(O)C3[C@@H](CCC4C[C@@H](O)CC[C@@]43CO)[C@@]1(O)CCC2C1=CC(=O)OC1 (stereo not given in full)	2.24% (inactive)	–
COC(=O)C1=C2Nc3ccccc3[C@@]23CCN2CC(C(C)=O)C1C[C@H]23 (stereo not given in full)	5.99% (inactive)	–
COc1ccc(C23Oc4cc(OC)cc(OC)c4[C@](O)([C@H](c4ccccc4)C2C(=O)NCCCCNC(=O)c2ccccc2)[C@@H]3O)cc1 (stereo not given in full)	3.2% (inactive)	–
CNCCc1ccc(O)cc1	4.54% (inactive)	–
O=C(c1ccccc1O)c1[nH]c(Cl)c(Cl)c1-n1c(C(=O)c2ccccc2O)cc(Cl)c1Cl	2.56% (inactive)	–
CCCC[C@@H]1CC[C@H]2CCCC(CCC)N12 (stereo not given in full)	0.871% (inactive)	–
C/C=C1/CN2CC[C@]34C(=Nc5ccccc53)[C@@H]2C[C@@H]1[C@H]4C(=O)OC	3.06% [at 91.4 µM] (inactive)	–
CO[C@H](c1ccccc1)[C@H]1NC(=O)C(C)NC(=O)C(C[C@@H](C)CO)N(C)C(=O)[C@@H](C(O)c2cn(C(C)(C)C3CO3)c3ccccc23)NC(=O)C(C(C)C=C(C)C)NC(=O)C(CC(C)C)N(C)C(=O)C(C(C)C)NC1=O (stereo not given in full)	0.372% [at 27.5 µM] (inactive)	–
CC=C1CN(C=O)[C@H]2C[C@@H]1[C@@H](C(=O)OC)[C@@]13CCOC21Nc1ccccc13 (stereo not given in full)	2.3% (inactive)	–
NCCc1ccccc1	0.702% (inactive)	–
CN1C(=O)[C@]23CC4C(C)(C)[C@@]5(C[C@@]41CN2CC[C@@]3(C)O)C(=O)Nc1c5ccc2c1OC=CC(C)(C)O2 (stereo not given in full)	-1.19% (inactive)	–
C=C1[C@@H](C)[C@H]2[C@H](Cc3ccccc3)NC(=O)[C@]23OC(=O)/C=C/[C@H](O)CCC[C@@H](C)C/C=C/[C@H]3[C@@H]1O	-2.02% (inactive)	–
CC(=O)N[C@H]1CCN2CCC[C@H]12	0.944% [at 103 µM] (inactive)	–
c1ccc2c3c([nH]c2c1)CNCC3	-0.761% (inactive)	–
CNCCc1ccccc1	1.2% (inactive)	–
CO[C@@H](/C=C/CC/C=C/C(=O)O)[C@@H](O)[C@H](C)[C@@H](O)/C(C)=C/[C@H](C)C(=O)CCCC1CC(=O)NC(=O)C1	2.35% (inactive)	–
CC1=CC2CC[C@@H]3[C@@H](C)C[C@H](C)[C@@H](C1)N23 (stereo not given in full)	2.81% (inactive)	–
CNCCc1c[nH]c2ccccc12	0.834% (inactive)	–
CCN1C[C@]2(C)CC[C@@H](O)[C@]34C1[C@H](C[C@H]23)C12CCC(CC14)[C@](O)(CO)[C@H]2O (stereo not given in full)	-0.688% (inactive)	–
CN(C)Cc1c[nH]c2ccccc12	5.35% (inactive)	–
CC1=CC(=O)C2=C(C)C[C@H](O)[C@@H]3[C@H](OC(=O)[C@@H]3C)[C@@H]12	4.08% (inactive)	–
COc1ccc2c(c1)[nH]c1c(C)nccc12	1.82% [at 91.4 µM] (inactive)	–
CO[C@@H](/C=C/CC/C=C/C(=O)O)[C@@H](O)[C@H](C)/C=C(\C)[C@@H](O)[C@H](C)C(=O)CCCC1CC(=O)NC(=O)C1	-1.02% (inactive)	–
CCN1C[C@]2(C)CC[C@H](O)[C@]34C1C(C[C@H]23)[C@@]12CC[C@H](CC14)[C@](O)(COC(=O)c1ccc(OC)c(OC)c1)[C@H]2O (stereo not given in full)	-2.17% (inactive)	–
CCC(=O)CCCCC[C@@H]1NC(=O)[C@H]2CCCCN2C(=O)[C@H]([C@@H](C)CC)NC(=O)[C@H](Cc2cn(OC)c3ccccc23)NC1=O	3.53% (inactive)	–
C[C@@H]1CC[C@@H](c2ccoc2)N2C[C@@]3(CC[C@@H]12)CS[C@@]1(CC[C@H]2[C@H](C)CC[C@@H](c4ccoc4)N2[C@@H]1O)C3	–	8.33 µM (active)
COc1ccc2c3c([nH]c2c1)C(C)=NCC3	4.24% (inactive)	–
CCCCC[C@@H]1OC(=O)[C@@H](C)N(C)C(=O)[C@H](CCCCC)OC(=O)C(C)N(C)C(=O)[C@H](CCCCC)OC(=O)[C@@H](C)N(C)C(=O)[C@H](CCCCC)OC(=O)C(C)N(C)C1=O (stereo not given in full)	5.72% (inactive)	–
CCC[C@H]1CC[C@H]2[C@H](C)CCC[C@H]2N1	1.07% (inactive)	–
